We go through 30 compounds from ChEMBL document CHEMBL1157539, “Thousands of chemical starting points for antimalarial lead identification” (Nature, 2010).

The structures appear in SMILES notation.

Holding throughout (format): functional
Assay [1] has as its system Plasmodium falciparum. Description: GSK_TCMDC: Inhibition of Plasmodium falciparum 3D7 in whole red blood cells, using parasite LDH activity as an index of growth. Test compounds present at 2uM.
Assay [2] relates to Plasmodium falciparum. Description: GSK_TCMDC: Inhibition of Plasmodium falciparum Dd2 in whole red blood cells, using parasite LDH activity as an index of growth. Test compounds present at 2uM.
The subject of a further assay is HepG2. Description: GSK_TCMDC: Percent inhibition of human HepG2 cell line. Test compounds present at 10uM.

`Cn1cnc2c(Nc3ccncc3)nc(-c3ccc4c(c3)OCO4)nc21.O=C(O)C(F)(F)F`: the results for the Inhibition in the assay on Plasmodium falciparum [1], in the assay with Plasmodium falciparum [2] and in the assay with HepG2 were 96%, 2% and 19%, respectively.
On the same counts, the results for `CN1CCN(CCCCNc2c3ccccc3nc3ccccc23)CC1` are 100%, 0% and 37%.
Take `CC(=O)Nc1ccc(S(=O)(=O)Nc2c(C)cc(Cc3cnc(N)nc3N)cc2C)cc1`: the Inhibition (usually the share of the control response that was lost under treatment) in the assay with Plasmodium falciparum [1] came to 94%; with Plasmodium falciparum [2], 0%; in the assay with HepG2 it was 6%.
With `O=C(Nc1cccc(CN2CCN(Cc3ccc(O)cc3)CC2)c1)c1cccc(C(F)(F)F)c1.O=C(O)C(F)(F)F`, the Inhibition is reported as 91% with Plasmodium falciparum [1], 15% in the assay with Plasmodium falciparum [2] and 21% in the assay on HepG2.
On the same counts, the results for `OC1=C2C(=Nc3ccccc3SC2c2ccccc2)c2ccccc21` (stereo not given) are 86%, 94% and 5%.
Take `CCCC(C)NC(=O)[C@H]1CNCCN1C(=O)CCCc1ccccc1.O=C(O)C(F)(F)F` (stereo not given in full): the results for the Inhibition with Plasmodium falciparum [1], in the assay with Plasmodium falciparum [2] and in the assay on HepG2 were 96%, 98% and 47%, respectively.
On the same counts, the results for `CC(C)C[C@@H](C(=O)N[C@H](C(=O)Nc1nccs1)C(C)(C)C)[C@H](CCC(F)(F)F)N(O)C=O` are 97%, 71% and 11%.
On the same counts, the results for `CC[C@H](C)CNC(=O)c1cncc(-c2cccc(CNCCCc3ccccc3)c2)c1.O=C(O)C(F)(F)F` are 95%, 0% and 9%.
On to `O=C(O)C(F)(F)F.O=S(=O)(NCCN1CCCC1)c1cccc(-c2ccc(CNCc3ccsc3)cc2)c1`, for which the Inhibition in the assay on Plasmodium falciparum [1] is recorded as 100%; with Plasmodium falciparum [2], 31%; in the assay on HepG2 it was 33%.
For `O=C(Cn1c(SCc2cccc(F)c2F)cc(=O)c2ccccc21)N(CCn1ccnc1)Cc1ccc(-c2ccc(C(F)(F)F)cc2)cc1` the same measures were 100%, 94% and 20%.
For `CC(C)CNCc1cccc(-c2cccc(CN(CCCN3CCN(C)CC3)C(=O)CCC3CCCC3)c2)c1.O=C(O)C(F)(F)F` the same measures were 100%, 96% and 45%.
Consider `O=C(Nc1ccccc1)N(Cc1ccc(-c2cccc(CNCc3ccc4c(c3)OCO4)c2)cc1)C1CCN(Cc2ccccc2)CC1.O=C(O)C(F)(F)F`, for which the Inhibition turned out to be 100% in the assay with Plasmodium falciparum [1], 65% in the assay with Plasmodium falciparum [2] and 29% with HepG2.
For `CCn1cc(C=C2Oc3c(ccc(O)c3CN3CCCCC3)C2=O)c2ccccc21` the same measures were 100%, 99% and 0%.
For `COc1cc(NC(=O)c2cc([N+](=O)[O-])ccc2NC(=O)CNC2CCCC(C)C2C)cc(OC)c1` (stereo not given) the same measures were 97%, 80% and 21%.
Take `CC(C)N1CCC(NC(=O)N2CCCN(c3ncnc4cc(-c5ccc(Cl)cc5)sc34)CC2)CC1.O=C(O)C(F)(F)F`: the figures for the Inhibition in the assay on Plasmodium falciparum [1], in the assay on Plasmodium falciparum [2] and in the assay on HepG2 were 81%, 7% and 6%, respectively.
For `CCCCCCOc1ccc(C(=O)N(Cc2ccccc2)c2c(-c3ccccc3)nc3cc(C)ccn23)cc1` the same measures were 95%, 96% and 0%.
Turning to `O=c1cc(NCCCNCc2ccccc2-c2ccccc2)[nH]c2ccccc12`, the values for the Inhibition in the assay on Plasmodium falciparum [1], in the assay on Plasmodium falciparum [2] and in the assay with HepG2 were 88%, 46% and 0%, respectively.
Turning to `COc1ccc(S(=O)(=O)Nc2ccc(C(=O)NCc3ccccc3C(F)(F)F)cc2)cc1N1CCN(CC2CC2)CC1.O=C(O)C(F)(F)F`, the Inhibition in the assay on Plasmodium falciparum [1] stood at 92%; in the assay with Plasmodium falciparum [2], 5%; with HepG2, 27%.
Take `CN1CCN(c2ccnc3ccc(NC(=O)Nc4ccc(-c5ccccc5)cc4)cc23)CC1`: the values for the Inhibition in the assay on Plasmodium falciparum [1], in the assay with Plasmodium falciparum [2] and with HepG2 were 99%, 41% and 0%, respectively.
For `Cc1cccc2nc(-c3cccc(-c4cccc(NC(=O)c5csnn5)c4)c3)[nH]c12` the same measures were 98%, 49% and 10%.
`CC(C)NCc1ccc(-c2cccc(CN3CCC(c4ccccc4)CC3)c2)c(C(=O)NCC2CCCCC2)c1.O=C(O)C(F)(F)F`: the Inhibition in the assay with Plasmodium falciparum [1] is given as 98%; with Plasmodium falciparum [2], 76%; in the assay on HepG2, 42%.
On the same counts, the results for `Cc1ccc(-c2nnc(Nc3ccc(C(=O)N4CCCCC4)cc3)c3ccccc23)cc1S(=O)(=O)NCC1CCCO1` (stereo not given) are 99%, 99% and 0%.
For `CCOC(=O)c1nc(-c2ccc(Cl)cc2)[nH]c1NC(=S)NCCCN1CCOCC1` the same measures were 92%, 33% and 22%.
On to `O=C(Nc1cccc([N+](=O)[O-])c1)Nc1cccc(C(F)(F)F)c1`, for which the Inhibition with Plasmodium falciparum [1] came out at 92%; in the assay on Plasmodium falciparum [2], 81%; in the assay on HepG2, 0%.
For the compound `Cc1noc(-c2cccs2)c1C(=O)NCCc1cccc(Cl)c1`, the figures for the Inhibition in the assay with Plasmodium falciparum [1], in the assay with Plasmodium falciparum [2] and with HepG2 were 97%, 95% and 0%, respectively.
`CO/C(=C\C=C\c1cc2cc(Cl)c(Cl)cc2[nH]1)C(=O)NC1CC2CCC(C1)N2C.Cl` (stereo not given): the figures for the Inhibition with Plasmodium falciparum [1], with Plasmodium falciparum [2] and in the assay on HepG2 were 88%, 23% and 46%, respectively.
For `FC(F)(F)c1cccc(CNCCCCCNCc2ccc(Cl)cc2)c1` the same measures were 91%, 15% and 13%.
For `CO/C(=C\C=C\c1cc2cc(Cl)c(Cl)cc2[nH]1)C(=O)NCCCCN1CCN(c2ccccc2OC)CC1` the same measures were 100%, 96% and 55%.
For `Nc1nc2c(c(=O)[nH]1)CN(S(=O)(=O)c1ccc(C(=O)N[C@@H](CCC(=O)O)C(=O)O)cc1)CC2` the same measures were 95%, 96% and 49%.
For `Cc1cc(-c2ccc(CNC3Cc4ccccc4C3)cc2)ccc1S(=O)(=O)NCCN1CCCC1.O=C(O)C(F)(F)F`, the Inhibition with Plasmodium falciparum [1] is reported as 100%; in the assay with Plasmodium falciparum [2] it was 73%; with HepG2, 99%.
